Sampled rows, rich in hits. Any-hit rate of the full collection: about 19%.
IL1B secr inh: inhibitors of inflammasome signaling (IL-1 beta secretion); THP-1 LPS/ATP IL-1B secretion, AlphaLISA, 16 h; active compounds read low; activity change, % at 57.5 µM; hit rate 4.7% among 360,000; in the data active = activity change below about -50%; inconclusive = mostly about -30% to -49%
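THP-1 cells pretreated 1 hr with compounds (up to 57.5 uM final), then stimulated with LPS (250 ng/mL final) plus ATP (1.25 mM final); secreted IL-1B measured by AlphaLISA after 16 hr, decreased signal indicating inhibition.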
HT1080 IDH1KD tx: toxicity to HT-1080 IDH1 knockdown cells (counter line); HT-1080 IDH1 knockdown viability, ATP luminescence, 48 h; hit rate 2% among 360,000; Potency, µM (doses to about 46.1 µM), usual class: cytotoxic
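Using the IDH1-knockdown HT-1080 line run in the same batch and compound series as the NT line, viability after 48 h at 37 °C was determined by CellTiter-Glo luminescence and expressed as % activity.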
DT40 TDP1 CPT: DT40-hTDP1 cell growth loss with CPT | chicken DT40 Tdp1-/-;hTDP1 cells + 20 nM CPT, ATP luminescence, 48 h | Potency, µM (series often up to 46.2 µM), hits mostly inhibitors | hit rate 12% among 420,000 | AID 686979; note: nearly all actives have a fitted effect of over 55% in size
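Chicken DT40 Tdp1-/- cells stably complemented with human TDP1 were seeded at 400 cells/well in medium containing 20 nM camptothecin, exposed to pin-transferred compounds, and grown at 37 °C for at least 48 hr. Viability was read as ATP luminescence.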
DT40 TDP1 no CPT: qHTS for Inhibitors of human tyrosyl-DNA phosphodiesterase 1 (TDP1): qHTS in cells in absence of CPT; DT40 Tdp1-/- hTDP1 cells, no CPT, ATP luminescence, 48 h; Potency, µM (series often up to 46.2 µM), hits mostly inhibitors; hit rate 15% among 420,000; note: nearly all actives have a fitted effect of over 55% in size
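No-CPT arm: Tdp1-/-;hTDP1 DT40 cells (400/well) plus compounds, incubated ≥48 hr at 37 °C. Readout CellTiter-Glo luminescence.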
HT1080NT lethal: kills 2HG-producing HT-1080-NT fibrosarcoma cells; Potency, µM (series often up to 46.1 µM), hits mostly cytotoxic; hit rate 1.6% among 360,000; HT-1080-NT fibrosarcoma viability, CellTiter-Glo ATP luminescence, 48 h;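 note: NT is the 2HG producing partner of a matched IDH1 knockdown line; nearly all actives have a fitted effect of over 55% in size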
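750 cells/well, RPMI + 5% FBS; 2 h settle, compound pin-transfer, 48 h at 37 degrees C. CellTiter-Glo 10 min RT, luminescence. Normalized to DMSO and media-only wells.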
uPA generation: inhibitors of cell surface uPA generation | cell surface uPA generation assay, qHTS | Potency, µM (doses to about 38.3 µM), most hits filed as inhibitors | hit rate 0.31% among 330,000 | AID 540303; active = well fitted inhibition curve with a large enough effect; inconclusive = small, poorly fitted or top-dose-only effect; inactive = no such curve, though single readings can be large or run the other way; tested in mouse RAW 264.7 cells; note: nearly all actives have a fitted effect of over 55% in size
A number is an active result; . = inactive; ? = inconclusive; / = no result shown; [ ] = another dose, or the depositor's remark. Unless noted, calls come from the whole dose curve; as a rule, active = well fitted curve in the direction sought with a large enough effect; inconclusive = small, poorly fitted or top-dose-only effect, or another doubt; inactive = no such curve, though single readings can be large; an effect the other way counts as inactive or inconclusive.

SMILES | IL1B secr inh | HT1080 IDH1KD tx | DT40 TDP1 CPT | DT40 TDP1 no CPT | HT1080NT lethal | uPA generation
N=C(N)SCCc1cccc(CCSC(=N)N)c1 | . | . | 16µM | 16µM | . | .
O=C(NCCN1CCCCC1)c1ccc(I)cc1 | / | / | . | ? | / | /
COc1ccc(C(=O)NC(C(=O)OCC(=O)Nc2sccc2C(N)=O)C(C)C)cc1 (configuration not stated) | . | . | ? | 23µM | .[9.24 µM] | .
COc1ccccc1-c1sc2ccccc2c1C#Cc1ccc(N(C)C)cc1 | . | . | . | ? | . | .
CC(=O)c1cccc(NC(=O)CSc2n[nH]c(=O)n2C2CC2)c1 | . | . | . | ? | . | .
CC(Nc1ccccc1N1CCCCC1)C(=O)N1CCc2ccccc21 (configuration not stated) | . | . | ? | 16µM | . | .
CCC(C)NC(=O)CN(c1cc(Cl)ccc1OC)S(C)(=O)=O (configuration not stated) | . | . | . | . | . | .
Cc1ccc(S(=O)(=O)Nc2ccccc2/C=N/c2nc3ccccc3n2C(C)C)cc1 | . | 15µM | 18µM | 21µM | 18µM | .
CC(C)Cc1nc2sc3c(c2c(=O)n1N)CC(C(C)C)OC3 (configuration not stated) | . | ? | 16µM | 2.6µM | . | .
O=C1c2nccnc2C(=O)N1c1ccc(F)cc1 | . | . | . | . | . | .
CC(C)C[C@@H](CN1CCC[C@H]1CN1C(=O)C(=O)NC[C@@H]1Cc1ccc(O)cc1)N1C[C@H](Cc2ccccc2)N(CCc2ccccc2)C(=O)C1=O | ? | . | ? | . | . | /
O=C(/C=C/[C@H]1O[C@@H](n2cnc3c(NC(=O)c4ccccc4)ncnc32)[C@H](O)[C@@H]1O)NCc1cccs1 | . | . | . | . | . | /
CCn1c(O)c(N=NC(=O)CNC(=O)/C=C/c2ccccc2)c2ccccc21 | . | . | ? | ? | . | .
COc1cccc(C2c3[nH]c4ccccc4c3CCN2C(=O)c2ccccc2F)c1OC (configuration not stated) | ? | ? | ? | . | ? | .
CNC(=S)N(Cc1ccc(OC)cc1)Cc1cc2cccc(C)c2[nH]c1=O | . | . | 18µM | 21µM | . | .
c1ccc2c(c1)nc(CN1CCOCC1)n1c3ccccc3nc21 | . | . | 13µM | 16µM | . | .
CCCC(=O)Nc1ccc(-c2csc(-c3cccnc3)n2)cc1 | . | . | ? | 16µM | . | .
COC(=O)c1ccc(COC(=O)CNC(=O)c2cccs2)cc1 | . | . | . | . | . | .
Cc1cc(N(C)Cc2ccccc2)nc2cc(O)ccc12 | -56 | ? | . | ? | ? | .
CCOc1cc(-c2c(C#N)c(N)nc3c2CCCC3)ccc1O | . | . | ? | 20.6µM | . | .
CN(C)c1nc(CN2CCCCC2c2cccnc2)nc2ccccc12 (configuration not stated) | / | / | . | . | / | /
Cc1ccc(CNC(=O)Cc2noc3ccccc23)cc1 | . | . | . | ? | . | .
COc1ccc(/C=C/C(=O)NC(=S)NNC(=O)c2cc(OC)c(OC)c(OC)c2)cc1 | . | ? | ? | 9.2µM | . | .
CCCN1C(=O)C(O)(CC(=O)c2ccc3c(c2)OCCO3)c2ccccc21 (configuration not stated) | . | . | ? | ? | . | .
O=c1[nH]c(=O)n(Cc2ccco2)c2c1C(C(F)(F)F)(C(F)(F)F)N=C(c1ccc(F)cc1)N2 | -68 | ? | 12µM | 6.5µM | ? | /
SMILES | IL1B secr inh | HT1080 IDH1KD tx | DT40 TDP1 CPT | DT40 TDP1 no CPT | HT1080NT lethal | uPA generation
Cc1ccc(C)c(S(=O)(=O)N2CCN(Cc3ccc(O)c4ncccc34)CC2)c1 | . | ? | 5.8µM | 5.8µM | ? | .
CCC(=O)N1CCC(C)(C(=O)NCc2ccc(F)cc2)C1 (configuration not stated) | . | . | . | . | ? | /
CC(O)CNc1nc2c(c(=O)n(C)c(=O)n2C)n1Cc1cccc(Br)c1 (configuration not stated) | . | . | ? | 14µM | . | .
Clc1ccc2c(N/N=C/c3ccccc3Br)ccnc2c1 | -98.3 | ? | 7.31µM | 2.91µM | ? | .
Cc1cccc(NC(=O)c2ccc(N3C(=O)C4CCCCC4C3=O)cc2)c1C (configuration not stated) | . | . | . | . | . | .
Nc1ncnc2c1nc(-c1ccccc1)n2C1OC(CO)C(O)C1O (configuration not stated) | -50 | ? | . | . | . | /
O=C1C=C(c2ccc(CO)cc2)C[C@@H](c2ccc(F)cc2)C1 | . | . | . | 23µM | . | /
CCN(c1ccc(OC)cc1)S(=O)(=O)c1ccc(-c2ccc(=O)[nH]n2)o1 | . | . | ? | ? | . | ?
COc1ccc(CNn2c(-c3ccccc3F)nc3ccccc3c2=O)cc1OC | . | . | ? | 18µM | . | .
Cc1ccc(-c2nc(S(=O)(=O)c3ccc(C)cc3)c(N3CCN(c4ccccc4)CC3)o2)cc1 | / | / | . | ? | / | /
CCN1C(=O)[C@H]2[C@@H](c3ccc(-c4ccccc4)cc3)N3CCC[C@@]3(C(=O)OC)[C@H]2C1=O | . | . | ? | 18µM | . | .
CCc1nc2ccc(C(=O)NCc3ccc(OC)cc3)cn2c1N(C)CCC(C)C | ? | ? | ? | 23µM | ? | /
Cn1c(=N)n(CC(=O)C(C)(C)C)c2ccccc21 | . | . | ? | . | . | .
Cc1cc(OCC(=O)Nc2cc(S(=O)(=O)N3CCOCC3)ccc2N2CCCC2)ccc1C(C)C | ? | . | 11.6µM | 8.2µM | . | .
O=C(OCc1ccccc1)N1CCC2CC1c1cc(N3CCNCC3)ccc12 (configuration not stated) | ? | . | ? | 16µM | . | /
O=C(O)CC/C(=N\NC(=O)c1ccccc1Br)c1ccccc1 | . | . | . | . | . | .
Cc1sc2ncn(CC(=O)N(C)c3ccc(C(C)C)cc3)c(=O)c2c1S(=O)(=O)N1CCC(C)CC1 | / | / | 23.1µM | 23.1µM | / | /
Cc1c(C(=O)N(Cc2ccccc2F)C2CCS(=O)(=O)C2)oc2ccc(F)cc12 (configuration not stated) | / | / | 16.4µM | 20.6µM | / | /
CCCCOc1ccc(-c2n[nH]c(=S)n2Cc2ccccc2)cc1 | . | . | ? | 26µM | ? | .
CCCNC(=O)c1onc(CSc2ccc(Cl)cc2)c1C(=O)NC(C)C | . | . | ? | . | . | .
CCOc1ccc(CCNC(=O)CSc2cc(=O)n(C)c3cc(Cl)ccc23)cc1OCC | . | . | . | ? | . | .
CN(c1ccccc1)S(=O)(=O)c1cccc(NC(=O)CCN2C(=O)C3CCCCC3C2=O)c1 (configuration not stated) | . | . | . | . | . | .
CCN1C(=O)[C@@H]2[C@@H](c3ccc(-c4ccccc4)cc3)N3CCC[C@@]3(C(=O)OC)[C@@H]2C1=O | . | . | 21µM | ? | . | .
Cc1ccc(C)c(-n2c(SCC(=O)NC(C(=O)O)C(C)C)nnc2-c2cccc(Cl)c2)c1 (configuration not stated) | . | . | . | . | . | .
CN1CC(=O)NC1=NC(=O)c1ccc(Cl)c(S(=O)(=O)N2CCCCCC2)c1 | . | . | ? | 8.2µM | . | .
O=C(O)C(CCC(C(=O)O)c1ccccc1)c1ccccc1 (configuration not stated) | . | . | . | . | . | .
CC(C)c1ccccc1OCC(O)CN1CCN(S(=O)(=O)c2ccc([N+](=O)[O-])cc2)CC1 (configuration not stated) | -83 | ? | ? | 8.2µM | . | .

Source: PubChem BioAssay
